# What was measured:
# Experiment in all cases: universal protein binding microarray (PBM); transcription factors of Arabidopsis thaliana; high values mean tight binding
# GST-ANAC019 NAC domain = target: T1, GST-ANAC019 NAC domain (Arabidopsis thaliana, UniProt Q9C932 14-162); settings: protein: recombinant; tags: GST; chain copies: 2; dsDNA, one strand shown
# T1 sequence: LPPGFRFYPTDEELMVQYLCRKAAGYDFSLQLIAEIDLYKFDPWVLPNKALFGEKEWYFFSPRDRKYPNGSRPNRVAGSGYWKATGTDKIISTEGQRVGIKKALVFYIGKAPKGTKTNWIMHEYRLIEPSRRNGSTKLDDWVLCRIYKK
# Method in brief: (§1)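 GST-tagged proteins (NAC-domain, full-length or DNA-binding-domain) were induced in cells, with zinc acetate supplied for zinc-finger proteins, then purified on glutathione–Sepharose 4B. Each was tested in duplicate at 200 to 500 nM final on custom all-10-mer Agilent 4 × 180K arrays rendered double-stranded by primer extension. The binding value is the normalised enrichment score (E-score) across gapped and ungapped 8-mers.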
# GST-NTL8 NAC domain = target: T2, GST-NTL8 NAC domain (Arabidopsis thaliana, UniProt Q9XIN7 14-156); settings: protein: recombinant; tags: GST; chain copies: 2; dsDNA, one strand shown
# T2 sequence: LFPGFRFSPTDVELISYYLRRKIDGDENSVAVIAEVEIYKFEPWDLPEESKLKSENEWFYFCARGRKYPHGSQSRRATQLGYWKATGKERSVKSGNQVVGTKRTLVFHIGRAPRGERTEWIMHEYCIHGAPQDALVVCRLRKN
# Method in brief: as §1
# GST-WRKY1(266-371) = GST-WRKY1(266-371) (Arabidopsis thaliana, UniProt Q9SI37 266-371); settings: protein: recombinant; tags: GST; dsDNA, one strand shown
# Chain of GST-WRKY1(266-371) (Q9SI37 266-371): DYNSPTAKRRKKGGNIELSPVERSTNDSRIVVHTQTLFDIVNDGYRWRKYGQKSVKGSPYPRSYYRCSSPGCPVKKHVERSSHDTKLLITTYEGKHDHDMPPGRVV
# Method in brief: as §1
# GST-ATAF1 NAC domain = target: T3, GST-ATAF1 NAC domain (Arabidopsis thaliana, UniProt Q39013 7-158); settings: protein: recombinant; tags: GST; chain copies: 2; dsDNA, one strand shown
# T3 sequence: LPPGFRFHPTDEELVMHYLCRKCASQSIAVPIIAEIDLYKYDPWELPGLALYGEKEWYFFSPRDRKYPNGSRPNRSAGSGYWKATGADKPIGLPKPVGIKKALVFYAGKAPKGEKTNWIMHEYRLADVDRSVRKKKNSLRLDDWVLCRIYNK
# Method in brief: as §1
# [1] = target: T4, GST-ANAC092(1-285) full length (Arabidopsis thaliana, UniProt Q9FKA0 1-285); settings: protein: recombinant; tags: GST; chain copies: 2; dsDNA, one strand shown
# T4 sequence: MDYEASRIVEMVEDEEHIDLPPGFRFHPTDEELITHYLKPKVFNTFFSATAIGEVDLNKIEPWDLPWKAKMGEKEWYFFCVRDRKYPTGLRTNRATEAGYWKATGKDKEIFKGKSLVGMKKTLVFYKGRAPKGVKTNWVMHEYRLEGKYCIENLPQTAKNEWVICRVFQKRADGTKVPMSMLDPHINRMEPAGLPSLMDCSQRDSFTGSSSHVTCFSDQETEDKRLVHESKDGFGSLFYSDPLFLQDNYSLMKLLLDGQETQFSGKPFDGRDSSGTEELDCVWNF
# Method in brief: as §1
# GST-NTL6(1-168) = GST-NTL6(1-168) (Arabidopsis thaliana, UniProt Q9SCK6 1-168); settings: protein: recombinant; tags: GST; chain copies: 2; dsDNA, one strand shown
# Chain of GST-NTL6(1-168) (Q9SCK6 1-168): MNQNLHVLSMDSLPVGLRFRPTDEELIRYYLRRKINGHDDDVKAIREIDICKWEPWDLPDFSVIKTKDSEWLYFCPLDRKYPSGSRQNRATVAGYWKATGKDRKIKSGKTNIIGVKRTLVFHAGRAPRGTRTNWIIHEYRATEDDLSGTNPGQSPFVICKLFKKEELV
# Method in brief: as §1
# GST-ANAC055(1-171) = target: T5, GST-ANAC055(1-171) (Arabidopsis thaliana, UniProt Q9LDY8 1-171); settings: protein: recombinant; tags: GST; chain copies: 2; dsDNA, one strand shown
# T5 sequence: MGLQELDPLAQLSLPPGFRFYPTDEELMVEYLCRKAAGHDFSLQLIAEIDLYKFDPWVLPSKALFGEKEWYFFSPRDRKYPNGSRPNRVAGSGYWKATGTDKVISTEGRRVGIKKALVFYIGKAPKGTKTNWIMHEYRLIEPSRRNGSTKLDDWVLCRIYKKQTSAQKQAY
# Method in brief: as §1
# GST-NST2(1-184) = target: T6, GST-NST2(1-184) (Arabidopsis thaliana, UniProt Q9M274 1-184); settings: protein: recombinant; tags: GST; chain copies: 2; dsDNA, one strand shown
# T6 sequence: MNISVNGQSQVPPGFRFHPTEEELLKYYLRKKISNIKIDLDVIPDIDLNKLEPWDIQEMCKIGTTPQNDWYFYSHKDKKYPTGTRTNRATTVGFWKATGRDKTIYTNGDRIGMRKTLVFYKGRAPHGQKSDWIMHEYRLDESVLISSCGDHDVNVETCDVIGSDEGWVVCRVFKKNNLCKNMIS
# Method in brief: as §1
# GST-NAP(1-166) = target: T7, GST-NAP(1-166) (Arabidopsis thaliana, UniProt O49255 1-166); settings: protein: recombinant; tags: GST; chain copies: 2; dsDNA, one strand shown
# T7 sequence: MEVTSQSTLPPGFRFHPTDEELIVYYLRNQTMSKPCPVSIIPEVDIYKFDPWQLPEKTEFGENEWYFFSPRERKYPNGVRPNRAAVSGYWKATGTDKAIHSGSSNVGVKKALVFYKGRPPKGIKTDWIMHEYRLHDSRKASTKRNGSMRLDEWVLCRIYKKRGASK
# Method in brief: as §1
sequence,measurement,setting,value
CACGGTCA,binding signal,GST-ANAC019 NAC domain,0.052 E-score
same,binding signal,GST-NTL8 NAC domain,0.063 E-score
same,binding signal,GST-WRKY1(266-371),0.44 E-score
GACCAAGA,binding signal,GST-ANAC019 NAC domain,0.0567 E-score
same,binding signal,GST-WRKY1(266-371),0.403 E-score
GAAAGTCA,binding signal,GST-ATAF1 NAC domain,0.0574 E-score
same,binding signal,[1],0.0781 E-score
same,binding signal,GST-WRKY1(266-371),0.461 E-score
AGGTCAAT,binding signal,GST-NTL6(1-168),0.137 E-score
same,binding signal,GST-ANAC055(1-171),0.0969 E-score
same,binding signal,GST-WRKY1(266-371),0.478 E-score
GAGTCAAC,binding signal,GST-ANAC019 NAC domain,0.14 E-score
same,binding signal,GST-WRKY1(266-371),0.487 E-score
ATTTGACC,binding signal,GST-ANAC055(1-171),0.079 E-score
same,binding signal,GST-WRKY1(266-371),0.481 E-score
GGTGGTCA,binding signal,GST-ANAC019 NAC domain,0.0992 E-score
same,binding signal,GST-WRKY1(266-371),0.43 E-score
GAATTGAC,binding signal,GST-ANAC055(1-171),0.0993 E-score
same,binding signal,GST-ATAF1 NAC domain,0.092 E-score
same,binding signal,[1],0.0675 E-score
same,binding signal,GST-NST2(1-184),0.0714 E-score
same,binding signal,GST-NTL8 NAC domain,0.051 E-score
same,binding signal,GST-WRKY1(266-371),0.439 E-score
CTGACCAC,binding signal,GST-ANAC019 NAC domain,0.0574 E-score
same,binding signal,GST-WRKY1(266-371),0.41 E-score
CAGTCAGA,binding signal,GST-ANAC019 NAC domain,0.0745 E-score
same,binding signal,GST-WRKY1(266-371),0.404 E-score
TGACTGCA,binding signal,GST-NTL6(1-168),0.0778 E-score
same,binding signal,GST-ANAC055(1-171),0.0624 E-score
same,binding signal,GST-ATAF1 NAC domain,0.0918 E-score
same,binding signal,GST-WRKY1(266-371),0.413 E-score
AAAGTCTT,binding signal,GST-NTL6(1-168),0.0508 E-score
same,binding signal,GST-ANAC055(1-171),0.109 E-score
same,binding signal,GST-WRKY1(266-371),0.429 E-score
GTAGGTCA,binding signal,GST-ANAC019 NAC domain,0.129 E-score
same,binding signal,GST-NTL8 NAC domain,0.0647 E-score
same,binding signal,GST-WRKY1(266-371),0.416 E-score
TGACCCCA,binding signal,GST-ANAC019 NAC domain,0.0651 E-score
same,binding signal,GST-WRKY1(266-371),0.428 E-score
GAAAAGTC,binding signal,GST-ANAC019 NAC domain,0.139 E-score
same,binding signal,GST-ATAF1 NAC domain,0.137 E-score
same,binding signal,GST-NAP(1-166),0.145 E-score
same,binding signal,GST-NST2(1-184),0.0971 E-score
same,binding signal,GST-NTL8 NAC domain,0.19 E-score
same,binding signal,GST-WRKY1(266-371),0.413 E-score
GCTGACCA,binding signal,GST-ANAC019 NAC domain,0.0761 E-score
same,binding signal,GST-WRKY1(266-371),0.462 E-score
GGAAGTCA,binding signal,GST-NTL6(1-168),0.132 E-score
same,binding signal,GST-ANAC019 NAC domain,0.0521 E-score
same,binding signal,[1],0.0837 E-score
same,binding signal,GST-NTL8 NAC domain,0.0895 E-score
same,binding signal,GST-WRKY1(266-371),0.429 E-score
GTGTCAAC,binding signal,GST-ANAC019 NAC domain,0.0933 E-score
same,binding signal,GST-NAP(1-166),0.0561 E-score
same,binding signal,GST-WRKY1(266-371),0.404 E-score
ACTTGACT,binding signal,GST-ANAC055(1-171),0.0752 E-score
same,binding signal,GST-ATAF1 NAC domain,0.186 E-score
same,binding signal,[1],0.0808 E-score
same,binding signal,GST-NST2(1-184),0.0742 E-score
same,binding signal,GST-WRKY1(266-371),0.456 E-score
GAAGACCA,binding signal,GST-ANAC019 NAC domain,0.0558 E-score
same,binding signal,GST-WRKY1(266-371),0.442 E-score
GTTGACGA,binding signal,GST-ATAF1 NAC domain,0.0784 E-score
same,binding signal,GST-WRKY1(266-371),0.453 E-score
GCGTTGAC,binding signal,GST-ANAC019 NAC domain,0.0691 E-score
same,binding signal,GST-NAP(1-166),0.116 E-score
same,binding signal,GST-WRKY1(266-371),0.488 E-score
GGTCAAGA,binding signal,GST-ANAC019 NAC domain,0.09 E-score
same,binding signal,[1],0.0594 E-score
same,binding signal,GST-NST2(1-184),0.08 E-score
same,binding signal,GST-WRKY1(266-371),0.477 E-score
AGTCAATG,binding signal,GST-ATAF1 NAC domain,0.0527 E-score
same,binding signal,GST-NST2(1-184),0.0628 E-score
same,binding signal,GST-WRKY1(266-371),0.481 E-score
CGAAGTCA,binding signal,GST-NTL6(1-168),0.0962 E-score
same,binding signal,GST-NTL8 NAC domain,0.132 E-score
same,binding signal,GST-WRKY1(266-371),0.42 E-score
GATTTGAC,binding signal,GST-ATAF1 NAC domain,0.122 E-score
same,binding signal,GST-WRKY1(266-371),0.464 E-score
AGGTTGAC,binding signal,GST-ATAF1 NAC domain,0.13 E-score
same,binding signal,GST-WRKY1(266-371),0.474 E-score
AGTCAGAC,binding signal,GST-ANAC019 NAC domain,0.0719 E-score
same,binding signal,GST-WRKY1(266-371),0.442 E-score
GAAGGTCA,binding signal,GST-NTL6(1-168),0.116 E-score
same,binding signal,GST-NTL8 NAC domain,0.0878 E-score
same,binding signal,GST-WRKY1(266-371),0.426 E-score
CCGTTGAC,binding signal,GST-ANAC019 NAC domain,0.157 E-score
same,binding signal,[1],0.0578 E-score
same,binding signal,GST-NAP(1-166),0.126 E-score
same,binding signal,GST-WRKY1(266-371),0.49 E-score
GTTTGACA,binding signal,GST-ANAC055(1-171),0.0647 E-score
same,binding signal,GST-ATAF1 NAC domain,0.101 E-score
same,binding signal,GST-NST2(1-184),0.0521 E-score
same,binding signal,GST-WRKY1(266-371),0.417 E-score
GACTTGAC,binding signal,GST-ANAC055(1-171),0.11 E-score
same,binding signal,GST-ATAF1 NAC domain,0.199 E-score
same,binding signal,[1],0.0614 E-score
same,binding signal,GST-NTL8 NAC domain,0.0707 E-score
same,binding signal,GST-WRKY1(266-371),0.458 E-score

# From article PMC4081100, “A DNA-binding-site landscape and regulatory network analysis for NAC transcription factors in Arabidopsis thaliana”
